Reference: PMC6792352, “Limited Chemical Structural Diversity Found to Modulate Thyroid Hormone Receptor in the Tox21 Chemical Library” (Environmental Health Perspectives, 2019)
Structures can show the parent of a compound that is named as a salt.

system: thyroid hormone receptor (endogenous TRα and TRβ); parameters: species or system GH3-TRE-Luc (rat pituitary); GH3-TRE-Luc luciferase reporter, antagonist mode against 1 nM T3, loss of signal, qHTS; details: read-out: Average AC50 (uM) GH3-TRE-Antag, antagonist mode, 1 nM T3, no GH3 cytotoxicity hit

Row | SMILES | AC50
1 | CC(C(=O)O)c1ccc2c(c1)CC(=O)c1ccccc1S2 (stereo not drawn) [Zaltoprofen] | 29.1 µM
2 | CC/C=C\C/C=C\C/C=C\CCCCCCCC(=O)OCC [Ethyl linolenate] | 65.3 µM
3 | CC1(C)S[C@@H]2[C@H](NC(=O)[C@H](N)c3ccccc3)C(=O)N2[C@H]1C(=O)OC1OC(=O)c2ccccc21 (stereo partly drawn) [Talampicillin hydrochloride] | > 20 µM
4 | COCCCOc1ccnc(C[S+]([O-])c2nc3ccccc3[nH]2)c1C (stereo not drawn) [Rabeprazole sodium] | 51.1 µM
5 | O=c1oc2ccccc2c(O)c1Cc1c(O)c2ccccc2oc1=O [Dicumarol] | 12.7 µM
6 | CCCCNC(=O)n1c(NC(=O)OC)nc2ccccc21 [Benomyl] | 8.81 µM
7 | Oc1ccc2ccc3cccc4ccc1c2c34 [1-Hydroxypyrene] | 55.7 µM
8 | CC[C@H](C)C(=O)O[C@H]1CCC=C2C=C[C@H](C)[C@H](CC[C@@H]3C[C@@H](O)CC(=O)O3)[C@H]21 [Mevastatin] | 30.9 µM
9 | CC(C)=CCC/C(C)=C/CC/C(C)=C/CC/C(C)=C/CC1=C(C)C(=O)c2ccccc2C1=O [Menatetrenone] | 24.9 µM
10 | NCCN1CCNCC1 [1-(2-Aminoethyl)piperazine] | > 90 µM
11 | C#C[C@]1(O)CC[C@H]2[C@@H]3CCC4=C(CCC(=O)C4)[C@H]3CC[C@@]21C [Norethynodrel] | 16.4 µM
12 | C[C@]12CCC(=O)C=C1[C@@H]1C[C@@H]1[C@H]1[C@@H]3[C@@H]4C[C@@H]4[C@@]4(CCC(=O)O4)[C@@]3(C)CC[C@@H]12 [Drospirenone] | 21.9 µM
13 | c1ccc(-c2nc[nH]c2-c2ccccc2)cc1 [4,5-Diphenylimidazole] | 24.1 µM
14 | C#C[C@]1(O)CC[C@H]2[C@@H]3CCC4=CC(=O)CC[C@@H]4[C@H]3C(=C)C[C@@]21CC [Etonogestrel] | 19.5 µM
15 | COc1ccccc1NC(=O)c1cc2ccccc2cc1O [3-Hydroxy-2-naphthoic o-anisidide] | 10.4 µM
16 | Brc1cc(-c2ccc(Br)c(Br)c2Br)cc(Br)c1Br [Polybrominated biphenyls (PBB)] | 51.8 µM
17 | C=CCOC(=O)/C=C\C(=O)OCC=C [Diprop-2-en-1-yl (2Z)-but-2-enedioate] | 79.2 µM
18 | CC1(C)C(/C=C(\Cl)C(F)(F)F)C1C(=O)OC(C#N)c1cccc(Oc2ccccc2)c1 (stereo not drawn) [alpha-Cyhalothrin] | 26.1 µM
19 | COC(=O)C(C)N(C(=O)Cc1ccccc1)c1c(C)cccc1C (stereo not drawn) [Benalaxyl] | > 90 µM
20 | c1ccc(P(c2ccccc2)c2ccccc2)cc1 [Triphenylphosphine] | > 90 µM
21 | CCCCCc1ccco1 [2-Pentylfuran] | 61.2 µM
22 | C[C@]12CC[C@@H]3c4ccc(O)cc4CC[C@H]3[C@@H]1C[C@@H](O)[C@@H]2O [Estriol] | > 50 µM
23 | CC(C(=O)O)c1ccc(N2Cc3ccccc3C2=O)cc1 (stereo not drawn) [Indoprofen] | 7.85 µM
24 | CC(C)c1c(CN(C)C(C)Cc2ccccc2)n(C)n(-c2ccccc2)c1=O (stereo not drawn) [Famprofazone] | 13.1 µM
25 | CC[C@H](C)[C@@H](C(=O)O)n1sc2ccccc2c1=O [(2S,3S)-3-Methyl-2-(3-oxo-1,2-benzothiazol-2(3H)-yl)pentanoic acid] | > 90 µM
26 | CCCCCCCCCCCCSC#N [Lauryl thiocyanate] | 42.6 µM
27 | Cc1cccc(Nc2ccccc2)c1 [3-Methyl-N-phenylaniline] | 45 µM
